The full ranking holds about 33,000 sequences; the median of “E-score (-0.5 to 0.5)” is about -0.01, and the highest 2% start at about 0.26. The sample as a whole holds a higher share of the highest values than the screen did.
These sequences were tested against Ste12 (UniProt P13574) (assay: PBM E-score (8-mer binding enrichment) (E-score (-0.5 to 0.5)); higher = stronger / more preferred TF binding). Settings: protein concentration: 200 nM; construct: GST-DNA-binding domain.
Description: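 Universal 'all 10-mer' protein binding microarrays (Agilent AMADID 015681) probed with GST-tagged S. cerevisiae TFs (full-length or DBD) made by in vitro transcription/translation (PURExpress), about 100-200 nM. Bound TF was detected with fluorescent anti-GST. Each ungapped 8-mer (which stands for itself and its reverse complement) is scored by the PBM enrichment score (E-score), a modified Wilcoxon-Mann-Whitney statistic from -0.5 to +0.5, computed with the Universal PBM Analysis Suite. Scale: above 0.35 generally sequence-specific binding.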

Sequence of UniProt P13574 (P13574 whole entry, the tested form may be a part): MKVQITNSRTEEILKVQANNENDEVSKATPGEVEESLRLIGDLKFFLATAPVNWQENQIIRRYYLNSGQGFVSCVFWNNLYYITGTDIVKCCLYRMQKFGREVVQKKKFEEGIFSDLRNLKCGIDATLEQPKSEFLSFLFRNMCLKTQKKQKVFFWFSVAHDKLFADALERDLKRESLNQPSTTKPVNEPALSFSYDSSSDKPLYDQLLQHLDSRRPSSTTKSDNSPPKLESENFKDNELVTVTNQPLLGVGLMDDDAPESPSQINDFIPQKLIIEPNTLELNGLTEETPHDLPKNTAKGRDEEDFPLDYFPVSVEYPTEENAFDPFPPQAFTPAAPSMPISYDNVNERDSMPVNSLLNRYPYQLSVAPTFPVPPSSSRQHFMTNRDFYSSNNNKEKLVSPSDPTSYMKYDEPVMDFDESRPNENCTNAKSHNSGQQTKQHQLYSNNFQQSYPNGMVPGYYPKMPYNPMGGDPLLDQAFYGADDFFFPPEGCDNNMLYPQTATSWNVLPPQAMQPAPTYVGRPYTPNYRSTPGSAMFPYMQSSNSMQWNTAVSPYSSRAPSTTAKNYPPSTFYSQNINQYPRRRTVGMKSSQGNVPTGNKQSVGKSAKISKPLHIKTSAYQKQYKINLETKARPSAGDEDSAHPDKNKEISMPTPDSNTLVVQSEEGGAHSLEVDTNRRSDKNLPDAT

Sequence | PBM E-score
CATCCAGA | -0.00655
CAAACCGC | 0.00675
CATGGCAA | 0.0424
AAACAAAA | 0.225
ACCGTCTG | -0.00201
AAAATGGA | 0.237
GGCACTTA | -0.157
ACCAACAA | 0.269
CTGTAATA | 0.119
CTGTTTTC | 0.0946
GGTTTCCA | -0.0565
AAGTAAAT | 0.261
AAATAAAG | 0.172
ATTTATTA | 0.292
GCCACCCA | -0.106
CCTGGCTA | -0.217
ATCGAAAA | 0.125
AAATTTAG | 0.169
TTAACTAA | 0.221
AACTTTAG | 0.0874
ATTCGAAA | 0.286
ATAGAAAC | 0.189
AAAAGAAG | 0.072
ACCAATTA | 0.199
CCTTTACA | -0.103

Sequence | PBM E-score
GCCTAAGC | -0.358
TTAAAAAA | 0.294
ACCCTCAC | -0.029
CTCGCACA | 0.127
AACGATCT | 0.153
ATTCGACG | 0.087
AAACACAG | 0.118
GGAAACAC | 0.225
ATTGGGCG | -0.00653
CTTTTACA | 0.269
GAAATATA | 0.284
TATACAAA | 0.127
CAACTGAA | 0.201
AGTTCAAA | 0.138
TAAGCCAA | 0.00854
CAATCTCC | -0.00169
ATAGTCAT | -0.141
AAAAATTA | 0.326
TAACATGA | 0.098
AGATGAAC | 0.098
CATATATC | 0.0851
ATCACAGG | -0.0882
CTCGACTA | 0.0414
ATAAACTC | 0.125
GGACATAA | 0.0357

Sequence | PBM E-score
AGTGACAG | -0.057
AATGGGCT | -0.092
GAAAAATC | 0.201
ATATGATA | 0.271
AACAAGTA | 0.00602
ATTTTTTG | 0.222
CGTCGCCC | -0.121
CAGCCATC | -0.0408
CAAAGTAA | 0.125
TAAAAGAA | 0.0708
CGGTACTA | -0.0556
ATTTATAC | 0.195
TGAAAAAA | 0.293
GCCACGAC | 0.0374
TTATGCAA | 0.0901
CTTGAGAC | 0.158
ACTGAGGG | -0.101
TGAAACAA | 0.493
CGTTCTCA | 0.0637
ATCCCCGC | 0.249
CATTGAAA | 0.247
ACTGACAA | 0.0676
CTGAAGGA | -0.0367
CGCGCTAC | 0.00148
AAATTAAA | 0.206

Sequence | PBM E-score
GGCCACAA | 0.0783
CACGTTTC | 0.285
CCTAGACG | -0.134
GTGAAAAA | 0.232
CCGTTTTA | 0.304
GATCAAGC | -0.0184
TGCGTCAA | 0.0654
ATGATACG | 0.25
TACTGAAA | 0.358
CTTGTTTA | 0.0423
AAAATTTT | 0.311
ATCTACGG | -0.0913
GGTTGAAC | -0.0192
CTCGTTTC | 0.242
GTTTCACA | 0.447
ACTGGGAA | 0.0846
AGCTGCGC | -0.177
ATCGTTTC | 0.35
CTAGTTGA | 0.175
AAACAAGC | 0.202
CGGCTGGC | -0.117
ACGCCCAC | 0.117
AACATTAT | 0.125
CAGTTAAA | -0.00288
CAATTAGA | 0.102

Sequence | PBM E-score
ACTGAAAC | 0.477
GATTTAAA | 0.113
GATATAAA | 0.0834
GTGTCTCA | 0.338
AAATAGAG | 0.0914
CCCGATAG | 0.0566
AACAGCCA | -0.019
GGCTCACC | -0.244
ACGCTTGC | -0.116
TGTATCAA | 0.392
CCGCCTTA | 0.0555
CATTCATC | 0.125
AATGAAAC | 0.44
CTTGAGTC | -0.136
AAATGAAG | 0.257
CCCCTACC | 0.0111
GCATTTTA | 0.165
TAAACGTA | -0.115
ATATTTAC | 0.219
ACATACAG | 0.0443
CATTGACG | 0.0435
CATTTTAG | 0.267
GTGTTTGA | 0.301
GTGCGCAC | 0.355
CGTATACA | 0.306

Sequence | PBM E-score
AACTCAGC | 0.109
CCGAATTC | -0.00494
TTATCAAA | 0.274
ACCCGCCC | 0.361
CAAACAAC | 0.223
ATCTCAAG | 0.0665
CGTTTAGC | -0.0383
AAAGTTGA | 0.111
AATGAATG | 0.292
CTCAACGC | -0.0089
ATGAAATC | 0.185
CTCAACTC | 0.141
AGAGGGAG | -0.106
ATTTCACA | 0.205
GTCTCTCA | -0.184
ATCTGAAC | -0.0162
TATTAAGA | 0.0777
TCCAAAGA | 0.0392
AGCGCTAC | -0.0647
AGTAGACG | -0.0195
AAGCCTTG | -0.00117
CCGGTTTC | 0.298
ATCGCGCG | 0.0537
ATAAACCC | 0.211
GCCCCGCA | -0.112

Sequence | PBM E-score
GAGAAAAA | 0.147
ACTTTAAT | 0.263
CAGGGCGA | -0.103
GCCCGATA | -0.0773
GTGAAATA | 0.169
TAATAAAA | 0.225
CAGTGGGC | -0.199
GACATTGA | 0.051
AAATCTAC | 0.151
CGGCTGAA | -0.0336
ACGCTCGG | -0.0861
AACAGAAG | -0.0718
TGTTCAAA | 0.17
GTGGGCGA | -0.0639
ATGGTTTC | 0.28
AAGCAGCC | -0.078
ATTAATAA | 0.289
CCCTTAGC | -0.0617
CATTAGTA | 0.071
CAATCCGG | 0.273
GCGTTACA | 0.139
GCATGAAC | -0.0143
ATGTCTCC | -0.0509
ACCTCATC | -0.0717
AATTTAAT | 0.159

Sequence | PBM E-score
CGTGTAAG | -0.0021
ACCTTGGA | -0.197
CAAAAAAG | 0.159
ACCAGACG | -0.174
CGTTTCAA | 0.46
AAATGCAC | -0.00999
ACGGGCCC | -0.199
AATCCAAA | 0.14
GAGATGAA | 0.156
GGTGAAAA | 0.0914
CAAATAAG | 0.0883
CGGTAGAA | -0.142
CTCGCACC | -0.103
CGTTAGGC | -0.0275
CTTTGACA | -0.0728
CAGCGTCG | -0.0332
ATATTATA | 0.18
AACCAATC | 0.259
AGAACTCA | 0.117
CATAATAA | 0.136
CGGCATAA | -0.0029
ACCTAATC | 0.0677
CTGAAAGA | 0.00814
AGACTGCT | 0.0365
CTGGTCGC | 0.0843

Sequence | PBM E-score
ACTGGTCC | -0.0777
AAGCTCAG | -0.179
CAGCTGCG | -0.0692
CTCGCAGC | 0.0324
CGTTAGGA | 0.0933
GAAACAGA | 0.287
CCCGTTGC | -0.145
ATTTTAAA | 0.348
AGTAGAAC | -0.0785
GCATCAGC | 0.034
AACGTTGG | 0.038
CTGGTCGA | -0.196
GGGTTCAC | -0.0147
AAACGATA | 0.279
CAAACCCG | 0.0369
ACATCTTC | 0.261
TCGGCCGA | 0.0948
GTTTGTTA | 0.169
AACTCGTA | 0.143
ATTAAACC | 0.156
ACGTCTAC | -0.118
GCTGAAGC | -0.0602
CTGAAATC | -0.0192
CTGTGAAG | 0.00467
CGTGAAAC | 0.364

Sequence | PBM E-score
AGGTGAAA | 0.235
CTCCCCGC | 0.386
ACTTGAGA | 0.142
GACATTAA | 0.173
GAACCGGA | -0.0365
CAATGCGA | -0.00861
ACCGCGCC | -0.034
GGTGGGGA | 0.318
GACTCACA | -0.201
AAACTTTA | 0.294
CCTTGTGC | -0.0236
AGGCTTCG | -0.158
AAATATAA | 0.224
ACTCTCCG | -0.0208
TCATAAAA | 0.231
CGCCCACA | 0.197
TACCTATA | 0.106
AAAACCTC | 0.207
CCGTTGCA | 0.0898
CCCCACCG | 0.137
GTTTCAAA | 0.47
GCGGCAGA | -0.128
GCCCTGGA | -0.235
GATAAACC | 0.0557
GTATGATA | 0.0429

Sequence | PBM E-score
CTTTAAAC | 0.0682
ATAGCAAA | 0.0867
CTGTTTGA | 0.308
TAACATAA | 0.275
ATGGAAAC | 0.263
ACTTTCAG | 0.0489
TAAAAACA | 0.223
ATAAAATA | 0.257
TCAAACAA | 0.266
CACCATAA | 0.136
CAAACTTA | 0.276
GGTTGAGA | -0.103
GCTGGCCA | -0.00597
GTGAGACA | 0.256
GGTGTGAA | 0.19
TAAAACAA | 0.261
ACTAGAAC | -0.0111
CCAAGGGC | -0.139
AAAATTAT | 0.337
AAAAAGCG | 0.317
GTCCATAA | -0.172
AGCTGAAA | 0.264
GTTTCAGA | 0.484
AACAACTA | -0.00598
CTGAATCC | 0.0117

Sequence | PBM E-score
TGATTACA | -0.00637
AAACGATT | 0.165
CCTTTAAA | 0.0788
ACGTGAAC | -0.226
AGAGTTCA | -0.222
TCAACTCA | 0.0748
CATGAAAA | 0.237
AATTGAAA | 0.412
GGAAAACC | 0.0776
CGCTCTGA | 0.0576
CAATGCAC | -0.042
GAATGAGC | -0.0246
AAGACCTA | -0.0739
CTTAAAAA | 0.22
AAAACGCG | 0.285
TATTGAAA | 0.304
AGGTCAGA | -0.113
AATTAATT | 0.254
CAAAACGG | 0.302
GATGAATC | 0.0548
ATTGCGAG | 0.127
GGCAAGAA | 0.0412
CCCTGTTC | -0.243
GGCTGCTA | -0.037
GAGCATAA | 0.131

Sequence | PBM E-score
ATAAATTG | 0.321
CCTGAAAA | 0.0508
GTCGCTGA | 0.0069
GCTTTCAC | 0.0706
TCTTGACA | -0.0432
GATAGAAC | 0.0461
AAACAGTG | 0.309
ATCTGCCC | -0.153
CTAAAACC | 0.192
CGTGTGAC | -0.0425
GGAAAAAA | 0.309
CGGCCCCG | 0.0097
AAGTAACA | 0.291
ATGTGCTG | 0.133
ATGTTTTC | 0.172
CATAAAAG | 0.0283
AAAAAGCC | 0.229
AACAATAA | 0.301
AACATAAC | 0.0575
GACCAGGA | -0.183
CGGGTTTC | 0.323
CTCCTGGA | -0.166
GAATCTGA | -0.0846
AATGAAGC | -0.0558
AATAGTCA | -0.0559

Sequence | PBM E-score
CACCTAAA | 0.0511
CAACGCGG | -0.0344
ATGGGAAT | -0.202
AAAAATTT | 0.138
AAGCTCGT | -0.195
CCCCGCCA | 0.38
AACAGCGC | -0.0225
ATTTCACG | 0.122
TAAAAGCA | 0.172
CTAATATA | 0.0456
ATAAAACC | 0.294
ATAGACGC | 0.0365
AAACGTGG | 0.0452
GTGTTCCA | 0.141
GATGAACC | 0.062
CGAGGACA | -0.0668
ACTTTTAA | 0.164
AGCTAGCT | -0.0845
CGTTGAAA | 0.185
